Experimental data: the supplement of paper PMC10849652
The full data set covers some 7,900 targets. This sample favours those with a hit. About 0.6% of all pairs of compound and target were hits.

The targets below were run with c1cn2cc(-c3ccc4cn[nH]c4c3)nc(Nc3ccc(N4CCOCC4)cc3)c2n1 [entospletinib] (assay: log2 fold change, soluble protein after heating vs DMSO (PISA); higher = thermal stabilisation; K562 cells, 10 uM, 30 min; active = over 0.2 and 3.5 SD of the protein, either way, in both replicates (recomputed)).
Method in brief: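 Thermal stability values are relative to control samples and come from duplicates. They are expressed as log2 fold changes. For measurement, K562 cells (2×10^6 cells/mL) received 10 μM compound for 30 min, and aliquots were heated for 3 min over 48°C-58°C, pooled, and extracted at 4°C in PBS with 0.5% NP-40. Soluble protein, the supernatant after 21,000xg for 90 min, was quantified by TMTpro 16plex LC-MS/MS with equalised channel sums.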

UniProt Q8IWJ2, sequence (Q8IWJ2 whole entry, looked up): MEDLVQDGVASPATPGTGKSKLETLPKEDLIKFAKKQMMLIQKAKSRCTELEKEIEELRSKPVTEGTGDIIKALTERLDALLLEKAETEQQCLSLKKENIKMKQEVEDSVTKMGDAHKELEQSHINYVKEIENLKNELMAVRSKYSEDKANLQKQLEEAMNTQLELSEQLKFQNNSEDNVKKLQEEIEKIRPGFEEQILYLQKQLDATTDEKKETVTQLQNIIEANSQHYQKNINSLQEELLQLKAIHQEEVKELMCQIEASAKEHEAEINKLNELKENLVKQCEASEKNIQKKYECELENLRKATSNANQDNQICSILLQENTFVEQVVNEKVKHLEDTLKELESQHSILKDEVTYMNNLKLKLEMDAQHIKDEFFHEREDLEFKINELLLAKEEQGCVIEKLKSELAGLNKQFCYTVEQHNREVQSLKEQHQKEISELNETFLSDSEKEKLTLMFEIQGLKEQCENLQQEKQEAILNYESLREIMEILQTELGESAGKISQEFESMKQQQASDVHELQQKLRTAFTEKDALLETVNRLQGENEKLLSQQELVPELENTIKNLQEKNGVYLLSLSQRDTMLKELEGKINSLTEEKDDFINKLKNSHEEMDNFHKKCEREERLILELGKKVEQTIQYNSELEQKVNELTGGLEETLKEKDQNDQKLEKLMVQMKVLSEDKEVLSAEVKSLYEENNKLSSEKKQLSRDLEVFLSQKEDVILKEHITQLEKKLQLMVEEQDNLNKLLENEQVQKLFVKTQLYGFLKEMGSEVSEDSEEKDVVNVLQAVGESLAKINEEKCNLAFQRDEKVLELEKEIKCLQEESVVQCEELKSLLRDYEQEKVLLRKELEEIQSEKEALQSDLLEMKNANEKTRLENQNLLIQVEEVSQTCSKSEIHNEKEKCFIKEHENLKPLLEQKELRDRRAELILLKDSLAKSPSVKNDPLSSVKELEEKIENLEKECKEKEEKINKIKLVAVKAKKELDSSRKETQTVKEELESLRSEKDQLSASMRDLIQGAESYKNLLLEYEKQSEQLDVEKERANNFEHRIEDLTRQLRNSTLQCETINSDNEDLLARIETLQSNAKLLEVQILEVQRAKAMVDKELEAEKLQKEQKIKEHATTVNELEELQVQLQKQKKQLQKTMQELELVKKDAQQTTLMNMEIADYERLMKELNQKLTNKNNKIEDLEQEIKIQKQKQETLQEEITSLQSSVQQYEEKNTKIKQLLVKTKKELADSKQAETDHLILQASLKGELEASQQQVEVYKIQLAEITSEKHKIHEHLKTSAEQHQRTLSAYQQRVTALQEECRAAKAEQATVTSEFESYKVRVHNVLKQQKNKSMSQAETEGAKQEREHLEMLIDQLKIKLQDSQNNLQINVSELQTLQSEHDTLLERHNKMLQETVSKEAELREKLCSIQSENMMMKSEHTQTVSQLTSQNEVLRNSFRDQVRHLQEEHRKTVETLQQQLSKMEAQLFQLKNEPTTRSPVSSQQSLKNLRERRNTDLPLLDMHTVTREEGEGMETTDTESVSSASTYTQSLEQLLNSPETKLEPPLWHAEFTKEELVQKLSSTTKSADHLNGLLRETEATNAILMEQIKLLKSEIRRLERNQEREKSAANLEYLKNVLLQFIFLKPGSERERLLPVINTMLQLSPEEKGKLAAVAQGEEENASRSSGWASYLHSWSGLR
UniProt Q9UQC2, sequence (Q9UQC2 whole entry, looked up): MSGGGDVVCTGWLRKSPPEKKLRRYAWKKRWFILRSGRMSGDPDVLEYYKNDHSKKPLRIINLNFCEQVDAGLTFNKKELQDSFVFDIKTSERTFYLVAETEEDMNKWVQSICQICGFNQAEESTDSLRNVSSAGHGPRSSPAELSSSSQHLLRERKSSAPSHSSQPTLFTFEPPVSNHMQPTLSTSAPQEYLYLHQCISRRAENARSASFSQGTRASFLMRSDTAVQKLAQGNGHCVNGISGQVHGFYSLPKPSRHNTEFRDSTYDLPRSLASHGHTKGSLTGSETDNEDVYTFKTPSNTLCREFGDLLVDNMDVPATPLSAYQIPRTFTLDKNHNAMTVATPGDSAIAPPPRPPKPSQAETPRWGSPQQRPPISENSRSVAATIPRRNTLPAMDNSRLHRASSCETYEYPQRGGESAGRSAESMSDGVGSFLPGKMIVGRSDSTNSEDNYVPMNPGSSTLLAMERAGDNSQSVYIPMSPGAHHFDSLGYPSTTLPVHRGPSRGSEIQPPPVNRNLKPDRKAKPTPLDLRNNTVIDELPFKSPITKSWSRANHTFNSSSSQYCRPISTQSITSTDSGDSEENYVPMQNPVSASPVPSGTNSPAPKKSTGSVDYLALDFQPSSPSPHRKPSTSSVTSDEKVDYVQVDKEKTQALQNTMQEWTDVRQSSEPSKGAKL
UniProt Q96I24, sequence (Q96I24 whole entry, looked up): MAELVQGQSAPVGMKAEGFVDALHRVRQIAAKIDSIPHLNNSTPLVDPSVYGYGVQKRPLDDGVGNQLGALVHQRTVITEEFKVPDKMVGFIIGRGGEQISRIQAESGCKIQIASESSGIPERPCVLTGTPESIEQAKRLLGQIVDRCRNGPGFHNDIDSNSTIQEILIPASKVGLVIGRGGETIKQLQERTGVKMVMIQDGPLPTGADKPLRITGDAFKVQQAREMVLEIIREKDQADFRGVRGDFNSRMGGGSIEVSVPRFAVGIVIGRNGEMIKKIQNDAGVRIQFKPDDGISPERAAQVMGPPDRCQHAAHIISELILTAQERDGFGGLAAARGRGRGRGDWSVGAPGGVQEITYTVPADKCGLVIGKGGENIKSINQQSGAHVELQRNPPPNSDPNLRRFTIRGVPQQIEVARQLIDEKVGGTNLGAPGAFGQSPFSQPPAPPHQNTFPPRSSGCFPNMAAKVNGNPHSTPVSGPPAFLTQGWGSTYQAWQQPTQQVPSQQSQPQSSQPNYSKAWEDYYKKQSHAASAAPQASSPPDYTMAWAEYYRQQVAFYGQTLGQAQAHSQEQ
UniProt Q00688, sequence (Q00688 whole entry, looked up): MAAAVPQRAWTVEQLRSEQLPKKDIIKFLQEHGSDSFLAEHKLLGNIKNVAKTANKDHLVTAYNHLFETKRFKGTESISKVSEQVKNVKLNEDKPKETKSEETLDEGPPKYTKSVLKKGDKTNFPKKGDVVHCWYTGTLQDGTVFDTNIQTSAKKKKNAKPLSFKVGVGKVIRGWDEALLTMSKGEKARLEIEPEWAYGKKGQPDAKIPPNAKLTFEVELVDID
UniProt Q658Y4, sequence (Q658Y4 whole entry, looked up): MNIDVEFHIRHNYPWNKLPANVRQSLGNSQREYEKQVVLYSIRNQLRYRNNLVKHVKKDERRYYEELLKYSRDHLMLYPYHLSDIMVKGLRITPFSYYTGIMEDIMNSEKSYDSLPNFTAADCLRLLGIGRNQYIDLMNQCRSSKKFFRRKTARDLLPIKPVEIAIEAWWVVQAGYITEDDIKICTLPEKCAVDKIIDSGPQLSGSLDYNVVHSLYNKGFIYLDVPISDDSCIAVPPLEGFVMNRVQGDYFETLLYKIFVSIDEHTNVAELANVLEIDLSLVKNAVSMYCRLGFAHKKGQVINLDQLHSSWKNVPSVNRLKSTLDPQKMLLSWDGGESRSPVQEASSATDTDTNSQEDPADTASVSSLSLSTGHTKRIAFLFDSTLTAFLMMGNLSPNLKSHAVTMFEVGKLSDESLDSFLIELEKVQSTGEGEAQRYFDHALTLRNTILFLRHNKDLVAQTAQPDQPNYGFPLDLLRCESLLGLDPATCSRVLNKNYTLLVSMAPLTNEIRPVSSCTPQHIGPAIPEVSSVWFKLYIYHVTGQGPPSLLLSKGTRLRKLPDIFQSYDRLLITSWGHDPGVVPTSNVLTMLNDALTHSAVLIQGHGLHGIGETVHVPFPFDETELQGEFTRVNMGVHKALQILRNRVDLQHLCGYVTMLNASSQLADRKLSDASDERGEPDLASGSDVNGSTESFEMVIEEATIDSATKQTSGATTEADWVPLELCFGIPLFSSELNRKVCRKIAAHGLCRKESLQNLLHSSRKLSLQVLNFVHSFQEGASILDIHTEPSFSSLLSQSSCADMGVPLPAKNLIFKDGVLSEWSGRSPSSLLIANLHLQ
UniProt P31943, sequence (P31943 whole entry, looked up): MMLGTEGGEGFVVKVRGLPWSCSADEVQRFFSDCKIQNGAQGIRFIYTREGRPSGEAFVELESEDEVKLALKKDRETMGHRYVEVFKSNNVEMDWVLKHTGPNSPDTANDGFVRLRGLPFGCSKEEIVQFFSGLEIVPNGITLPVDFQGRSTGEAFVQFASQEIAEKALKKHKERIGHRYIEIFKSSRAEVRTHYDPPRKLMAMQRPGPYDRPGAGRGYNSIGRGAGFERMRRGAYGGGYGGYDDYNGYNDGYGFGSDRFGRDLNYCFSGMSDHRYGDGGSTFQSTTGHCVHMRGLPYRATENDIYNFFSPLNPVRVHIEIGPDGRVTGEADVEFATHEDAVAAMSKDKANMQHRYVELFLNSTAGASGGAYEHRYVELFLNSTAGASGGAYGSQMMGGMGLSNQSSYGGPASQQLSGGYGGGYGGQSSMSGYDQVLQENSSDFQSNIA
UniProt Q9H0R8, sequence (Q9H0R8 whole entry, looked up): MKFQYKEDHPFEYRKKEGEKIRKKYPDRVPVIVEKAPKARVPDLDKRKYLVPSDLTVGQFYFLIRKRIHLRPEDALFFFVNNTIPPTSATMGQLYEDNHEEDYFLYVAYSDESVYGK
UniProt P06280, sequence (P06280 whole entry, looked up): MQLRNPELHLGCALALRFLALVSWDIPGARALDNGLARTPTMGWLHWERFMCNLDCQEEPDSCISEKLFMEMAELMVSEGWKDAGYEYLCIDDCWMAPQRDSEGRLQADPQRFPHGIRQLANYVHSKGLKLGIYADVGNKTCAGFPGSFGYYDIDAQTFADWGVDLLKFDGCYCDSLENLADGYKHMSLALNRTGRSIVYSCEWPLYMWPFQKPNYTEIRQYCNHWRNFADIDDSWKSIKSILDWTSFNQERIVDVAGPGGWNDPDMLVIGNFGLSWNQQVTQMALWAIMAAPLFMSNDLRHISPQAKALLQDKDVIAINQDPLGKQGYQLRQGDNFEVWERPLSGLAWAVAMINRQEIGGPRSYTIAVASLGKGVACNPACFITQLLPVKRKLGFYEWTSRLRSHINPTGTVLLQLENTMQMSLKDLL

log2 fold change, inactive:
GLA (UniProt P06280) 0.017
GTF2B (UniProt Q00403) -0.04
GUSB (UniProt P08236) 0.11
HEATR5B (UniProt Q9P2D3) -0.025
FKBP3 (UniProt Q00688) -0.028
GLCCI1 (UniProt Q86VQ1) 0.007
FDPS (UniProt P14324) -0.007
HDAC10 (UniProt Q969S8) 0.058
IGF2BP2 (UniProt Q9Y6M1) 0.24
GAPVD1 isoform 6 (UniProt Q14C86) 0.045
GTF2E2 (UniProt P29084) -0.011
FLNA (UniProt P21333) 0.062
FANCI (UniProt Q9NVI1) -0.013
GMEB1 (UniProt Q9Y692) -0.027
GAB2 (UniProt Q9UQC2) 0.046
GNG5 (UniProt P63218) 0.062
IFNGR1 (UniProt P15260) -0.019
GATA1 (UniProt P15976) 0.102
HECTD1 (UniProt Q9ULT8) -0.057
GABARAPL1 isoform 2 (UniProt Q9H0R8) -0.041
IFRD2 isoform 2 (UniProt Q12894) 0.29
HSPA8 (UniProt E9PN89) 0.099
GATD1 (UniProt Q8NB37) -0.021
GGT7 (UniProt Q9UJ14) -0.019
HBZ, A0A494C057 -0.048
GOLPH3 (UniProt Q9H4A6) -0.016
FECH isoform 2 (UniProt P22830) 0.471
GLUD2 (UniProt P49448) 0.14
GALK1 isoform 2 (UniProt P51570) -0.103
HMGB3 (UniProt O15347) 0.097
GSR (UniProt P00390) -0.047
GPAT4 (UniProt Q86UL3) 0.055
FAM91A1 (UniProt Q658Y4) 0.009
FERMT3 (UniProt Q86UX7) -0.005
IFT80 isoform 3 (UniProt Q9P2H3) -0.019
FHOD1 (UniProt Q9Y613) 0.209
HNRNPH1 (UniProt P31943) 0.108
GCC2 (UniProt Q8IWJ2) 0.144
FUBP3 (UniProt Q96I24) 0.022
GALNT2 (UniProt Q10471) -0.041
